Source: PubChem (National Center for Advancing Translational Sciences (NCATS))
Tau fibril FP: qHTS for Inhibitors of Tau Fibril Formation, Fluorescence Polarization; K18 P301L tau heparin fibrillization, Alexa594 FP, 6 h; Potency, µM (doses to about 57.7 µM), most hits filed as inhibitors; 0.39% of 280,000 active; further: nearly all actives have a fitted effect of over 55% in size
Target sequence (P10636 561-689 P618L limits assumed): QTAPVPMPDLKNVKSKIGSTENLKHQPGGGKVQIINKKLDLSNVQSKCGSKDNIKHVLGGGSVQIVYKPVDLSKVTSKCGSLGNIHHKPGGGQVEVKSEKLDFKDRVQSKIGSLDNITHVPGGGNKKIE
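Compound effects on tau fibrillization are measured by Alexa 594 fluorescence polarization (ex 555, em 632 nm). K18 P301L tau is used at 15 uM with 0.24 uM labeled tracer, and 20 uM heparin induces aggregation over 6 hr at 37 C.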
TexasRed fluor: Total Fluorescence Counterscreen for Inhibitors of the Interaction of Thyroid Hormone Receptor and Steroid Receptor Coregulator 2; Potency, µM (titrated, usually from 106 µM); AID 1479, 2009; TRb/SRC2 Texas Red total fluorescence interference; 0.29% of 280,000 active; active means well fitted curve in either direction with a large enough effect; inconclusive means small, poorly fitted or top-dose-only effect
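Human TRb ligand-binding domain at 0.6 uM with 20 nM Texas Red SRC2 peptide in Tris buffer containing 1 uM T3 and 5% DMSO, incubated with compound 5 h at ambient temperature. Total fluorescence (555/632 nm) calculated as parallel + 2 × perpendicular.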
TRb-SRC2 inh: qHTS for Inhibitors of the Interaction of Thyroid Hormone Receptor and Steroid Receptor Coregulator 2 | Thyroid hormone receptor beta (Homo sapiens), P10828 | TRbeta-SRC2 peptide binding, fluorescence polarization; receptor liganded with 1 µM T3 | Potency, µM (series often up to 106 µM), most hits filed as inhibitors | 0.065% of 280,000 active; further: nearly all actives have a fitted effect of over 50% in size
Target sequence (P10828 whole entry, looked up): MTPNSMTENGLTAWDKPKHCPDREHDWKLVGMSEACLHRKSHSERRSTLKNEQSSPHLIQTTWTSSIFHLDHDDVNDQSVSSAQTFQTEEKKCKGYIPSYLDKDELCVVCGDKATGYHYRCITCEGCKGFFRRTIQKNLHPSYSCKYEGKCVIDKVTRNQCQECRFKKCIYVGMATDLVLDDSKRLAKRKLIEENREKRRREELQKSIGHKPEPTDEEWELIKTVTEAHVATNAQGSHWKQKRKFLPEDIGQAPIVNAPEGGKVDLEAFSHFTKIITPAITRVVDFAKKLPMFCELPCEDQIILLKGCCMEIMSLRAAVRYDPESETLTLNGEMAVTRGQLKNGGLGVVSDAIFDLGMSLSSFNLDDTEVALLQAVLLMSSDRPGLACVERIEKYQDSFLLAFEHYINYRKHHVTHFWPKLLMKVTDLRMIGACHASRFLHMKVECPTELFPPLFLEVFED
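Each compound concentration gave % activity, normalized to unbound and bound Texas Red SRC2 controls, from polarization read after 5 hr ambient incubation with T3-loaded human TRb LBD.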
GoLoco inh red: qHTS Assay for Inhibitors of RGS12 GoLoco Motif Activity (Red Fluorophore) | Gai1:RGS12 GoLoco peptide FP, rhodamine, 10 min | Potency, µM (doses to about 61.6 µM), usual class: inhibitors | 0.44% of 230,000 active; active means well fitted inhibition curve with a large enough effect, not every such curve was filed as active; inactive means no such curve, though single readings can be large or run the other way; further: nearly all actives have a fitted effect of over 30% in size
Tau ThT inhib: qHTS for Inhibitors of Tau Fibril Formation, Thioflavin T Binding; 2.1% of 270,000 active; Microtubule-associated protein tau (Homo sapiens), P10636; recombinant tau K18 P301L, heparin-induced fibrillization, ThT fluorescence; Potency, µM (series often up to 57.4 µM), actives largely listed as inhibitors; further: nearly all actives have a fitted effect of over 55% in size
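ThT emission at 510 nm, taken 1 hr after adding 30 uM dye, quantifies aggregates formed when 20 uM heparin acts on human tau K18 P301L for 6 hr at 37 C.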
Tau fluor cs: Counterscreen qHTS for Inhibitors of Tau Fibril Formation, Fluorescence Polarization | Potency, µM (top dose mostly 57.7 µM) | tau K18 P301L (four-repeat tau fragment) Alexa594 fluorescence, heparin fibrillization | AID 1463, 2008 | 0.93% of 280,000 active; further: nearly all actives have a fitted effect of over 55% in size
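Human K18 P301L tau (15 uM unlabeled plus 0.24 uM Alexa 594-labeled, final) in 100 mM sodium acetate pH 7 was mixed with compound and 20 uM heparin and incubated 6 hr at 37 C.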
Numbers stand for hits; i = inactive; ? = inconclusive; nt = no result shown; [ ] = remark or other dose. Only some compounds are listed: those with a hit (about 3.1% of all), similar ones and a draw of the others. Unless noted, the call rests on the fitted dose curve; in most records, active means well fitted curve in the direction sought with a large enough effect; inconclusive means small, poorly fitted or top-dose-only effect, or another doubt; inactive means no such curve, though single readings can be large; an effect the other way counts as inactive or inconclusive.

SMILES | Tau fibril FP | TexasRed fluor | TRb-SRC2 inh | GoLoco inh red | Tau ThT inhib | Tau fluor cs
Cc1ccc(S(=O)(=O)N2CCCc3cc(NC(=O)c4ccc(F)c(F)c4)ccc32)cc1 | ? | i | i | nt | i | ?
Cc1nn(-c2ccccc2)c(N)c1N=Nc1cccc(S(=O)(=O)N2CCOCC2)c1 | i | i | i | i | ? | ?
O=C(O)c1cccc(N/N=C/c2cccs2)c1 | i | i | i | i | ? | i
CCOC(=O)C1CCCN(C(=O)c2sc3nc(C)nc(N(CC)CC)c3c2C)C1 (stereo not drawn) | i | i | i | i | i | i
CCCn1nc([N+](=O)[O-])c(C(C#N)c2nc3ccccc3o2)c(Cl)c1=O (stereo not drawn) | ? | i | i | i | 7.1µM | 14µM[quencher]
CN(C(=O)CSc1cn(CC(=O)N2CCOCC2)c2ccccc12)c1ccccc1 | i | i | i | nt | i | i
O=C(Nc1ccc(S(=O)(=O)NCc2ccccc2)cc1)Nc1ccc2c(c1)OCO2 | ? | i | i | i | ? | 3.98µM[quencher]
O=C(O)c1cc(N(Cc2ccccc2O)Cc2ccccc2O)ccc1O | nt | i | i | nt | nt | nt
O=C1C(c2ccnc3ccccc23)=C(O)c2ccccc21 | i | i | i | i | ? | i
Cc1[nH]n(S(=O)(=O)Cc2ccccc2)c(=O)c1N=Nc1ccccc1Cl | i | i | i | i | 16µM | i
Cc1ccc(NC(=O)c2ccc(-n3cccn3)c([N+](=O)[O-])c2)cc1 | i | i | i | i | ? | i
COc1cc(C(C#N)N2CCCCC2)ccc1O (stereo not drawn) | i | i | i | i | i | i
CCOC(=O)C1=C(COCCN)NC(C)=C(C(=O)OC)C1c1ccccc1Cl (stereo not drawn) | i | i | i | i | i | i
O=C1/C(=C/c2ccco2)CCc2ccccc21 | i | i | i | i | ? | i
O=C(O)CSc1nc2ccccc2n1-c1ccccc1 | i | i | i | i | i | i
O=C(O)c1cc(Br)ccc1NN=C1CCCCC1 | i | i | i | i | 20µM | i
COc1ccc(OC)c(N=c2ssnc2Cl)c1 | ? | i | i | i | 11µM | i
O=C(NN1C(=O)C2C(C1=O)C1C=CC2C12CC2)c1cccc(Cl)c1 (stereo not drawn) | i | i | i | i | i | i
Cc1nn(Cc2ccccc2)c(C)c1NC(=O)c1cc(-c2cccs2)on1 | i | i | i | i | i | i
CCCCOC(=O)c1ccc(NC(=O)Nc2ccc(OC)c(OC)c2)cc1 | i | i | i | i | ? | 6.3µM[quencher]
O=c1cc(-c2c(F)c(F)c(F)c(F)c2F)oc2c(F)c(F)c(F)c(F)c12 | ? | i | i | i | 14µM | ?
Cc1nn(-c2ccccc2)c(N)c1N=Nc1ccc(Cl)cc1 | i | i | i | i | 7.9µM | ?
CCN(CC)CCSC(=O)C(c1ccccc1)c1ccccc1 | i | i | i | i | ? | i
Cc1ccc(-c2nc(N)sc2C)cc1 | i | i | i | i | i | i
COc1cc(-c2cc(OC)c3c(C)oc(C)c3c(=O)c2)ccc1OC(=O)c1cccc(Cl)c1 | i | 501µM[quencher] | ? | nt | i | i
SMILES | Tau fibril FP | TexasRed fluor | TRb-SRC2 inh | GoLoco inh red | Tau ThT inhib | Tau fluor cs
Cc1ccc(CN(Cc2cc3cc4c(cc3[nH]c2=O)OCCO4)Cc2nnnn2Cc2ccco2)cc1 | ? | i | i | i | 35µM | i
CCOC(=O)C1=C(C)N=c2s/c(=C\c3ccc(OC(C)=O)c(OCC)c3)c(=O)n2C1/C=C/c1ccccc1 (stereo not drawn) | i | i | i | i | ? | i
S=C(c1ccc(-c2ccc(Cl)c(Cl)c2)o1)N1CCOCC1 | i | i | i | i | 10µM | i
Cc1cc(NC(=O)CSc2nc3c(c(-c4cccnc4)c2C#N)CCC3)no1 | i | i | i | i | i | i
Cc1c(C#N)c2ccccc2n1CC(=O)O | i | i | i | i | i | i
Clc1ccc(CSc2nnc(-c3c[nH]c4ccccc34)o2)cc1 | ? | i | i | i | i | i
O=C(CSC1=NCCS1)NC(c1ccccc1)c1ccccc1 | ? | i | i | i | 16µM | i
COc1ccc(C(=O)Nc2nc3ccc4nc(C)sc4c3s2)cc1 | i | i | i | i | i | i
COc1ccc(-c2nc3c(=O)n(C)c(=O)[nH]c3n2CCc2ccccc2)cc1 | i | i | i | i | i | i
CN1C(=O)c2cccc(NCCCN3C(=O)c4ccccc4C3=O)c2C1=O | i | i | i | i | i | i
CCCSC1=N/C(=C\c2ccc([N+](=O)[O-])o2)C(=O)S1 | ? | ? | i | i | 13µM | ?
Cc1nn(-c2ccccc2)c(N)c1N=Nc1ccccc1 | i | i | i | i | 8.9µM | ?
COc1ccccc1NC(=O)N1CC=C(c2c[nH]c3ccccc23)CC1 | i | i | i | nt | ? | ?
CCOC(=O)c1c(C)[nH]c(C2=NNC(=Nc3ccccc3OC)SC2)c1C | i | i | i | i | 7.9µM | ?
O=C(Nc1cccc(F)c1)N1CC=C(c2ccc(Cl)cc2)CC1 | ? | i | i | i | ? | ?
CC(=O)c1ccc(NC(=S)NCCc2ccc(S(N)(=O)=O)cc2)cc1 | i | i | i | i | ? | i
C/C(CC1CC(COCC(C)C)OC1=O)=N\Nc1nc(-c2ccccc2)cs1 (stereo not drawn) | i | i | i | i | 17.8µM | ?
O=C(O)c1cccc(N2C(=S)N=C(Nc3ccccc3)C23CCCCC3)c1 | i | i | i | i | i | i
CCc1nn2c(=O)cc(CSc3nc(C)cc(=O)[nH]3)nc2s1 | i | i | i | i | i | i
O=C(c1ccc(F)cc1)C1CCN(C(=S)Nc2ccccc2Cl)CC1 | i | i | i | i | i | i
NC(=O)c1c(NC(=O)c2cc(-c3ccc(F)cc3)on2)sc2c1CCCC2 | ? | i | i | nt | 31.6µM | i
O=C(NNC(=S)Nc1ccc(Br)cc1)c1ccc(N2CCOCC2)c([N+](=O)[O-])c1 | ? | i | i | i | 13µM | ?
CC(C)[C@H](NC(=O)c1ccco1)C(=O)OCC(=O)Nc1ccccc1OC(F)F | i | i | i | i | i | i
O=C(/C=C1\C(=O)Nc2ccccc21)/C=C1\C(=O)Nc2ccccc21 | ? | i | i | i | 28µM | i
Nc1ccc(N2CCCCCC2)cc1 | 14µM | i | 45µM | i | 7.1µM | ?
O=C(OC1Cc2c(O)cc(O)cc2OC1c1cc(O)c(O)c(O)c1-c1c(C2Oc3cc(O)cc(O)c3CC2O)cc(O)c(O)c1O)c1cc(O)c(O)c(O)c1 (stereo not drawn) | ? | i | i | i | 18µM | 13µM[quencher]
